Experimental findings from PubChem BioAssay (NCATS) are described below.

Records with an inconclusive call do not appear. Calls of active or inactive are those of the source. Unless noted, the call rests on the fitted dose curve; in most records, active means well fitted cell-killing curve with a large enough effect; inconclusive means small, poorly fitted or top-dose-only effect, or effect the other way; inactive means no such curve, though single readings can be large or run the other way.

Test [1] in a line: Quantitative High-Throughput drug screen in 47 multiple myeloma cell lines against the NCATS MIPE library collection: OCIMY5_PLB cell viability assay (AID 1918988). Further: potency means the concentration at half of the fitted maximal effect; nearly all actives have a fitted effect of over 65% in size. In short, it runs like this: (§1)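 MIPE 4.0 approved/investigational drugs; 500 cells/well; 48 h 37 °C humidified 5% CO2; CTG luminescence readout; DMSO = 100%, media = 0% viability.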
Test [2] is described as follows: Quantitative High-Throughput drug screen in 47 multiple myeloma cell lines against the NCATS MIPE library collection: OPM1_PLB cell viability assay (AID 1918989). Further: nearly all actives have a fitted effect of over 40% in size. Further: potency means the concentration at half of the fitted maximal effect. In short, it runs like this: as §1
Test [3] is described as follows: Quantitative High-Throughput drug screen in 47 multiple myeloma cell lines against the NCATS MIPE library collection: SKMM1_PLB cell viability assay (AID 1919863). Further: nearly all actives have a fitted effect of over 35% in size. Further: potency means the concentration at half of the fitted maximal effect. To be noted: SKMM1 myeloma viability, CellTiter-Glo ATP, 48 h; viability: stronger effect = lower value. The essentials: as §1
The nature of test [4]: Quantitative High-Throughput drug screen in 47 multiple myeloma cell lines against the NCATS MIPE library collection: U266_ATCC cell viability assay (AID 1919864). Further: nearly all actives have a fitted effect of over 35% in size. Further: potency means the concentration at half of the fitted maximal effect.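 On viability (% of DMSO control): 0% = media-only wells without cells and 100% = DMSO-only wells.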 In short, it runs like this: as §1
Test [5] can be described thus: Quantitative High-Throughput drug screen in 47 multiple myeloma cell lines against the NCATS MIPE library collection: XG6_PLB cell viability assay (AID 1919865). Further: potency means the concentration at half of the fitted maximal effect; nearly all actives have a fitted effect of over 40% in size. The essentials: as §1
The nature of test [6]: Quantitative High-Throughput drug screen in 47 multiple myeloma cell lines against the NCATS MIPE library collection: XG1_PLB cell viability assay (AID 1919866). Further: nearly all actives have a fitted effect of over 35% in size. Further: potency means the concentration at half of the fitted maximal effect. In short, it runs like this: as §1
The nature of test [7]: Quantitative High-Throughput drug screen in 47 multiple myeloma cell lines against the NCATS MIPE library collection: VP6_DJ cell viability assay (AID 1919867). Further: potency means the concentration at half of the fitted maximal effect; nearly all actives have a fitted effect of over 40% in size. The essentials:
as §1

Test [8] is described as follows: Quantitative High-Throughput drug screen in 47 multiple myeloma cell lines against the NCATS MIPE library collection: PE2_PLB cell viability assay (AID 1919869). Further: nearly all actives have a fitted effect of over 35% in size. Further: potency means the concentration at half of the fitted maximal effect. In short, it runs like this:
as §1

Test [9] in a line: Quantitative High-Throughput drug screen in 47 multiple myeloma cell lines against the NCATS MIPE library collection: PCM6_Riken cell viability assay (AID 1919870). Further: potency means the concentration at half of the fitted maximal effect; nearly all actives have a fitted effect of over 30% in size. In short, it runs like this:
as §1

A short description of test [10]: Quantitative High-Throughput drug screen in 47 multiple myeloma cell lines against the NCATS MIPE library collection: RPMI8226_ATCC cell viability assay (AID 1919871). Further: nearly all actives have a fitted effect of over 30% in size. Further: potency means the concentration at half of the fitted maximal effect. In short, it runs like this: as §1
Test [11] in a line: Quantitative High-Throughput drug screen in 47 multiple myeloma cell lines against the NCATS MIPE library collection: KMS11_JCRBsus cell viability assay (AID 1919873). Further: nearly all actives have a fitted effect of over 50% in size. Further: potency means the concentration at half of the fitted maximal effect. The essentials: as §1
A short description of test [12]: Quantitative High-Throughput drug screen in 47 multiple myeloma cell lines against the NCATS MIPE library collection: KMS28BM_JCRB cell viability assay (AID 1919874). Further: nearly all actives have a fitted effect of over 35% in size. Further: potency means the concentration at half of the fitted maximal effect. The essentials: as §1
Test [13] in a line: Quantitative High-Throughput drug screen in 47 multiple myeloma cell lines against the NCATS MIPE library collection: OCIMY7_PLB cell viability assay (AID 1918987). Further: potency means the concentration at half of the fitted maximal effect; nearly all actives have a fitted effect of over 65% in size. The essentials:
as §1

Test [14] is described as follows: Quantitative High-Throughput drug screen in 47 multiple myeloma cell lines against the NCATS MIPE library collection: OPM2_DSMZ cell viability assay (AID 1919872). Further: nearly all actives have a fitted effect of over 30% in size. Further: potency means the concentration at half of the fitted maximal effect. In short, it runs like this: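 Primary qHTS used for cherry-picking: cells at 500/well, library compounds for 48 h (37C, 5% CO2), luminescent ATP assay.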
A short description of test [15]: qHTS drug screen for cell cycle checkpoint inhibitors in PARPi-resistant BRCA-mutant ovarian cancer cell lines. (AID 1963452; calls by dose curve). To be noted: PEO1/OlaR viability, CellTiter-Glo luminescence, 96 h, stronger effect = lower value. The essentials: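 PEO1, PEO4 and PEO1/OlaR ovarian cancer cells, 600 per well, exposed 96 h at 37C to a dilution series. Viability read by CellTiter-Glo luminescence, normalized to DMSO and empty wells; activity summarized as Z-AUC.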

Test [16] is described as follows: Quantitative High-Throughput drug screen in 47 multiple myeloma cell lines against the NCATS MIPE library collection: UTMC2_PLB cell viability assay (AID 1919868). Further: potency means the concentration at half of the fitted maximal effect; nearly all actives have a fitted effect of over 55% in size. To be noted: CellTiter-Glo ATP luminescence, 48 h; viability (% of DMSO control): at 45.8 µM (top of the series) unless noted. In short, it runs like this: as §1
Test [17] can be described thus: qHTS for identification of novel therapeutic agents for treatment of microphthalmiaassociated transcription factor (MiT) renal cell carcinoma (RCC) (AID 1963991). The settings on record: CellTiter-Glo, 48 h, stronger effect = lower value. The essentials: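 Curves over 11 concentrations were fitted to CellTiter-Glo luminescence, scaled between empty wells (0%) and DMSO (100%) viability. Cells were UOK109, UOK124 and UOK145 TFE3-fusion RCC lines at 500/well, exposed 48 hours at 37 C.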

The mark [18] stands for this setting: measured here: PEO1 parental Z-AUC.

As for `CC(=O)c1c(C)c2cnc(Nc3ccc(N4CCNCC4)cn3)nc2n(C2CCCC2)c1=O`, the Potency in test [1] was 11.8 µM (active); in [2], 18.7 µM (active); in test [3] it was 16.6 µM (active); in [4] it was 20.9 µM (active); in [5] it was 14.8 µM (active); in test [6] it was 14.8 µM (active). Further, the Potency in test [7] is 18.7 µM (active); in test [8] it was 18.7 µM (active); in test [9] it was 5.9 µM (active); in [10], 2.09 µM (active); in [11], 20.9 µM (active); in test [12], 23.5 µM (active).

Consider `Cc1c(Cn2c(C)nc3c(C(=O)O)cc(N4CCOCC4)cc32)cccc1C(F)(F)F`, for which the Potency in test [13] was 0.264 µM (active); in test [2], 18.7 µM (active); in [6], 0.743 µM (active); in test [7], 4.18 µM (active). Also, the Potency result in test [4], in test [10], in [14], in [11] and in test [12] was “inactive” throughout. Moreover, the Z-AUC in [15] was 0.672 (inactive); in test [15] (setting [18]) it was 0.875; in test [15] (measured here: PEO4 Z-AUC), 0.3.

`Cc1c(C)n(Cc2ccc(-c3ccccc3C(=O)O)cc2)c2ccc(C(=O)N[C@@H](C)c3ccc([N+](=O)[O-])cc3)cc12`: the viability in test [3] is 123% (inactive). In addition, the Potency is 20.9 µM (active) in test [16], 11.8 µM (active) in test [8] and 18.7 µM (active) in test [11]. For the same compound, the Potency entry in test [10] and in test [14] was “inactive” in each case. Besides, the figures for the Z-AUC in test [15], in test [15] (setting [18]) and in test [15] (measured here: PEO4 Z-AUC) were 0.131 (inactive), 0.774 and 0.226, respectively.

With `CN(C1CCc2c(c3ccccc3n2CC(=O)O)C1)S(=O)(=O)c1ccc(F)cc1` (stereo not drawn), the Potency in [1] is 4.69 µM (active); in test [4] it was 18.7 µM (active); in test [5], 1.87 µM (active); in test [6], 3.72 µM (active); in test [7], 0.0743 µM (active); in test [9], 3.72 µM (active). In [12], the Potency is 0.296 µM (active). For the same compound, the Potency result in [8], in test [10] and in test [14] was “inactive” each time.

For the compound `C[C@]12CC[C@H](O)CC1=CCC1C2CC[C@]2(C)C(n3cnc4ccccc43)=CCC12` (stereo partly drawn), the results for the Potency in [1] and in [5] were 18.7 µM (active) and 14.8 µM (active), respectively. For the same compound, the Potency entry in [2], in [4], in [6], in [8], in test [11] and in [12] was “inactive” throughout. Also, the Z-AUC in [15] is 0.586 (inactive); in test [15] (setting [18]), 1.13; in test [15] (measured here: PEO4 Z-AUC), 0.642. Moreover, the z-score in test [17] (TFE3-RCC UOK109 viability, measured here: UOK109 Z-AUC) was 0.298; in test [17] (TFE3-RCC viability, measured here: UOK124 Z-AUC), 0.603; in test [17] (TFE3-RCC viability, measured here: UOK145 Z-AUC) it was -0.0216.

Turning to `COc1ccc(OC)c(-c2nnc3ccc(-c4ccc(OC)c(O[C@@H]5CCOC5)c4)nn23)c1`, the Potency in [1] is 16.6 µM (active); in test [2] it was 8.33 µM (active); in test [4] it was 7.43 µM (active); in test [5], 8.33 µM (active); in test [6], 7.43 µM (active); in test [7], 6.62 µM (active). Also, the Potency was 9.35 µM (active) in test [16]; 8.33 µM (active) in test [8]; 7.43 µM (active) in test [9]; 18.7 µM (active) in test [10]; 23.5 µM (active) in test [14]; 6.62 µM (active) in test [11]. Besides, in test [12], the Potency is 7.43 µM (active). Moreover, the Z-AUC was -1.33 (inactive) in [15], -1.59 in [15] (setting [18]) and -1.98 in test [15] (measured here: PEO4 Z-AUC).
